In ChEMBL document CHEMBL3988442, “University of Dundee, Small-Polar-MMV Screening Library” (2021):

Target: AMP-activated protein kinase, AMPK (Homo sapiens) (UniProt P54646+O43741+P54619+Q9UGJ0+Q9Y478+Q13131+Q9UGI9)
Test: AMP-dependent Kinase enzyme assay. An in vitro enzyme assay that detects ADP turnover that is directly proportional to AMPK activity. This uses naive AMPK that is activated during the assay with MK-8722
Format: functional
Design: scale not given: direction of the effect not stated beside the values
Conditions: 30 µM

Structure (SMILES) | Percent Effect [%]
CN(Cc1ccc(F)c(F)c1)Cc1cc2c(cc1Br)OCCO2 | -7
CCc1nn(C)c(Cl)c1CN1CCCC2(CC1)CN(C)C(=O)O2 (stereo not given) | -9.39
NC(=O)NC1CCN(Cc2ccc3c(c2)CCC3)CC1 | 2.24
Cc1nnc(N2CCc3cnc(C(C)C)nc3C2)c(C#N)c1C | -15.2
O=C(NCc1ccc(-n2cncn2)nc1)c1cc(Cl)ccn1 | -4.58
Cc1cc(NC(C)c2n[nH]c(C)n2)n2nc(C)c(C)c2n1 (stereo not given) | 20.5
CN(C)c1nc(N)nc(CN2CCC(c3nc4ccccc4o3)CC2)n1 | -11.3
NC(=O)COc1ccc(CN2CCC3(CC2)[C@H](O)C[C@@H]3O)cc1Cl | 8.11
Cc1cc(C)n2c(CNCCNc3ccccc3)cnc2n1 | -15.1
Cc1ccc(N2CCC(CCN3CCCC3=O)CC2)nn1 | -7.57
CC(NCc1cnc(N2CCOCC2)nc1)c1ccc(Cl)s1 (stereo not given) | 10.3
O=C(NCc1nncn1C1CC1)c1cccnc1Oc1ccccc1 | 1.39
Cc1ccc(CNCc2nccn2C)c(OC(C)(C)C)c1 | -4.8
COc1ccc(N2CCC(NC(=O)c3sccc3C)CC2)cc1 | -1.46
Cc1cc(C(=O)NC(C)CC(=O)c2ccco2)[nH]n1 (stereo not given) | 2.92
Cc1nc(N)cc(C2(C)CCCNC2)n1 (stereo not given) | 14.2
CC(C(=O)N1CCC(c2[nH]ncc2-c2ccccc2)CC1)n1cncn1 (stereo not given) | -1.59
CCC(C)C(=O)Nc1ccc(CCN2CCOCC2)cc1 (stereo not given) | 11.3
Cc1nnc(NC(=O)c2c3c(nn2C2CCS(=O)(=O)C2)CCC3)s1 (stereo not given) | -6.11
Cc1cc(CC(=O)NC2CCCN(Cc3ccccc3)C2=O)n[nH]1 (stereo not given) | 9.56
